Source: PubChem BioAssay (EPA / NIEHS)
The source made the active and inactive calls. How the source made its calls: active means hit-call score of the fitted dose curve at least 0.9, where 1 is the maximum; inactive means score below 0.9.

Tests used:
Details in all cases: mRNA level, 48 h; actives raise or lower the signal
[1] = read-out: Peroxisomal acyl-coenzyme A oxidase 1 (ACOX1) gene, ACOX1 (gene 51); experiment: LTEA_HepaRG_ACOX1: Life Technologies and Expression Analysis (LTEA) Assay for Peroxisomal acyl-coenzyme A oxidase 1 (ACOX1) gene using HepaRG (AID 2283467)
Outline: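 Differentiated human HepaRG cells were exposed in duplicate for 48 h in serum-free induction medium to eight half-log concentrations up to 100 uM in 0.5% DMSO. ACOX1 mRNA was then quantified by TaqMan qRT-PCR, normalized to ACTB, GAPDH and POLR2A.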

[2] = read-out: Alkaline Phosphatase, Placental (ALPP) gene, ALPP (gene 250); experiment: LTEA_HepaRG_ALPP: Life Technologies and Expression Analysis (LTEA) Assay for Alkaline Phosphatase, Placental (ALPP) gene using HepaRG (AID 2283468)
Outline: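 Expression of ALPP was quantified by qRT-PCR against three housekeeping genes in human HepaRG cultures treated for 48 h with an eight-point concentration series up to 100 uM. Activity in either direction was fitted relative to 0.5% DMSO.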

[3] = read-out: Bcl-2 (BAD) gene, BAD (gene 572); experiment: LTEA_HepaRG_BAD: Life Technologies and Expression Analysis (LTEA) Assay for Bcl-2 (BAD) gene using HepaRG (AID 2283469)
Outline: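 Differentiated human HepaRG cells in serum-free induction medium were exposed in duplicate for 48 h to eight concentrations (top 100 uM, half-log steps, 0.5% DMSO). BAD mRNA was quantified by qRT-PCR normalised to ACTB, GAPDH and POLR2A, with bidirectional fitting versus DMSO.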

[4] = read-out: Bcl-2 (BAX) gene, BAX (gene 581); experiment: LTEA_HepaRG_BAX: Life Technologies and Expression Analysis (LTEA) Assay for Bcl-2 (BAX) gene using HepaRG (AID 2283470)
Outline: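 Concentration-response endpoint fitted in both directions relative to 0.5% DMSO vehicle. Human HepaRG cultures receive test chemicals for 48 h at up to 100 uM; BAX mRNA is quantified by qRT-PCR against housekeeping genes.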

[5] = read-out: adenosine kinase (ADK) gene, ADK (gene 132); experiment: LTEA_HepaRG_ADK: Life Technologies and Expression Analysis (LTEA) Assay for adenosine kinase (ADK) gene using HepaRG (AID 2283471)
Outline: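 Differentiated HepaRG cells dosed 48 h in serum-free induction medium, 0.5% DMSO vehicle, eight half-log concentrations from 100 uM, in duplicate. ADK mRNA by TaqMan qRT-PCR normalised to ACTB, GAPDH, POLR2A; bidirectional fit versus DMSO.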

[6] = read-out: Alpha-fetoprotein (AFP) gene, AFP (gene 174); experiment: LTEA_HepaRG_AFP: Life Technologies and Expression Analysis (LTEA) Assay for Alpha-fetoprotein (AFP) gene using HepaRG (AID 2283472)
Outline: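 After a 48 h plating period, cells are moved to serum-free induction medium and dosed in duplicate (100 uM maximum, half-log dilutions, 0.5% DMSO) for another 48 h. Total RNA goes to TaqMan qRT-PCR; AFP signal is housekeeping-normalized.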

BCL2L11 (gene 10018) = experiment: LTEA_HepaRG_BCL2L11: Life Technologies and Expression Analysis (LTEA) Assay for Bcl-2 (BCL2L11) gene using HepaRG (AID 2283473)
Outline: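 Cells were plated, cultured 48 h, switched to serum-free induction medium, then dosed in duplicate for 48 h at eight half-log concentrations up to 100 uM. Lysates underwent RNA isolation and TaqMan qRT-PCR; gain or loss versus DMSO was fitted.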

[7] = read-out: Apolipoprotein A-V (APOA5) gene, APOA5 (gene 116519); experiment: LTEA_HepaRG_APOA5: Life Technologies and Expression Analysis (LTEA) Assay for Apolipoprotein A-V (APOA5) gene using HepaRG (AID 2283474)
Outline: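 Human liver HepaRG cells are treated 48 h with test chemicals (100 uM top, half-log dilutions, 0.5% DMSO). APOA5 mRNA induction or loss is measured by qRT-PCR relative to vehicle.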

[8] = read-out: Apoptosis regulator Bcl-2 (Homo sapiens) (UniProt P10415); experiment: LTEA_HepaRG_BCL2: Life Technologies and Expression Analysis (LTEA) Assay for Bcl-2 gene using HepaRG (AID 2283475)
Outline: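 Expression change of BCL2 mRNA in HepaRG after 48 h dosing, quantified by TaqMan qRT-PCR against three endogenous controls. Concentration-response used eight points up to 100 uM, vehicle 0.5% DMSO.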

[9] = read-out: Bcl-2 (BID) gene, BID (gene 637); experiment: LTEA_HepaRG_BID: Life Technologies and Expression Analysis (LTEA) Assay for Bcl-2 (BID) gene using HepaRG (AID 2283476)
Outline: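 Gain or loss of BID expression is fitted relative to 0.5% DMSO vehicle. Human HepaRG liver cells received a 48 h chemical exposure over an eight-point concentration range.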

Caspase-3 (Homo sapiens) = Caspase-3 (Homo sapiens) (UniProt P42574); experiment: LTEA_HepaRG_CASP3: Life Technologies and Expression Analysis (LTEA) Assay for cysteine-aspartic acid protease (CASP3) using HepaRG (AID 2283477)
Outline: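 In HepaRG liver cells dosed for 48 h at up to 100 uM (eight-point, duplicate), CASP3 expression changes are scored by qRT-PCR. Activity is fitted in both directions with 0.5% DMSO as baseline.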

[10] = read-out: Cytochrome P450 (CYP24A1), CYP24A1 (gene 1591); experiment: LTEA_HepaRG_CYP24A1: Life Technologies and Expression Analysis (LTEA) Assay for Cytochrome P450 (CYP24A1) using HepaRG (AID 2283478)
Outline: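 Human liver HepaRG cultures receive each chemical for 48 h across an eight-point half-log series topping at 100 uM in 0.5% DMSO. Induction or suppression of CYP24A1 mRNA is scored relative to vehicle after housekeeping-gene normalization.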

[11] = read-out: Cytochrome P450 (CYP1A2), CYP1A2 (gene 1544); experiment: LTEA_HepaRG_CYP1A2: Life Technologies and Expression Analysis (LTEA) Assay for Cytochrome P450 (CYP1A2) using HepaRG (AID 2283479)
Outline: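 Assesses CYP1A2 mRNA in human HepaRG liver cells after 48 h chemical exposure at up to 100 uM. Values come from qRT-PCR with bidirectional curve fitting relative to DMSO.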

[12] = read-out: cysteine-aspartic acid protease (CASP8), CASP8 (gene 841); experiment: LTEA_HepaRG_CASP8: Life Technologies and Expression Analysis (LTEA) Assay for cysteine-aspartic acid protease (CASP8) using HepaRG (AID 2283480)
Outline: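 Differentiated human HepaRG cells, plated 48 h then switched to serum-free induction medium, were exposed in duplicate for 48 h to 8 half-log concentrations up to 100 uM in 0.5% DMSO. CASP8 mRNA was quantified by qRT-PCR, normalized to ACTB/GAPDH/POLR2A.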

[13] = read-out: Cytochrome P450 (CYP2B6), CYP2B6 (gene 1555); experiment: LTEA_HepaRG_CYP2B6: Life Technologies and Expression Analysis (LTEA) Assay for Cytochrome P450 (CYP2B6) using HepaRG (AID 2283481)
Outline: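 Using 48 h treatment of HepaRG cells in serum-free induction medium, concentrations spanned half-log steps from 100 uM in 0.5% DMSO vehicle. CYP2B6 mRNA induction or loss is scored by qRT-PCR against DMSO.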

[14] = read-out: Cytochrome P450 2C19 (Homo sapiens) (UniProt P33261); experiment: LTEA_HepaRG_CYP2C19: Life Technologies and Expression Analysis (LTEA) Assay for CYP2C19 using HepaRG (AID 2283482)
Outline: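 Human HepaRG liver cells received test chemicals for 48 h (highest 100 uM, half-log dilutions in 0.5% DMSO). CYP2C19 mRNA induction or loss is read by multiplexed qRT-PCR and fitted in both directions versus vehicle.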

CYP2C8 (gene 1558) = experiment: LTEA_HepaRG_CYP2C8: Life Technologies and Expression Analysis (LTEA) Assay for CYP2C8 using HepaRG (AID 2283483)
Outline: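 Differentiated human HepaRG cells were exposed for 48 h in serum-free induction medium to eight half-log concentrations up to 100 uM in 0.5% DMSO, in duplicate. CYP2C8 mRNA was measured by TaqMan qRT-PCR, normalized to ACTB, GAPDH and POLR2A, and fitted bidirectionally against DMSO.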

CYP2C9 (gene 1559) = experiment: LTEA_HepaRG_CYP2C9: Life Technologies and Expression Analysis (LTEA) Assay for CYP2C9 using HepaRG (AID 2283484)
Outline: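 Differentiated human HepaRG cells were exposed 48 h in serum-free induction medium to eight half-log concentrations up to 100 uM in 0.5% DMSO. CYP2C9 mRNA was measured by qRT-PCR, normalized to ACTB, GAPDH and POLR2A, and fitted bidirectionally against DMSO.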

CYP2E1 (gene 1571) = experiment: LTEA_HepaRG_CYP2E1: Life Technologies and Expression Analysis (LTEA) Assay for CYP2E1 using HepaRG (AID 2283485)
Outline: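 Differentiated HepaRG cells were treated in duplicate for 48 h with chemicals in 0.5% DMSO, from 100 uM downward in half-log dilutions. RNA was then analysed by qRT-PCR for CYP2E1 induction or loss.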

CYP4A11 (gene 1579) = experiment: LTEA_HepaRG_CYP4A11: Life Technologies and Expression Analysis (LTEA) Assay for CYP4A11 using HepaRG (AID 2283486)
Outline: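 Readout is CYP4A11 mRNA induction or suppression (qRT-PCR, ACTB/GAPDH/POLR2A normalization) in human HepaRG cells after 48 h chemical treatment, concentrations to 100 uM in 0.5% DMSO, fitted bidirectionally against vehicle.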

Measured: AC50

Sequence of Apoptosis regulator Bcl-2 (Homo sapiens) (P10415 whole entry, looked up): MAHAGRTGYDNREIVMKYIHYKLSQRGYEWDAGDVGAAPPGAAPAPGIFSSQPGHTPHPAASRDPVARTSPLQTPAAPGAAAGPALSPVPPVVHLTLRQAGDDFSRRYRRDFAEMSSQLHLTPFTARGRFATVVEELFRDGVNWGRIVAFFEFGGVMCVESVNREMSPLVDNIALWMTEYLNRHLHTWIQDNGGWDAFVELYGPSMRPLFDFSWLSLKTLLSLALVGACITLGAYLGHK
Sequence of Cytochrome P450 2C19 (Homo sapiens) (P33261 whole entry, looked up): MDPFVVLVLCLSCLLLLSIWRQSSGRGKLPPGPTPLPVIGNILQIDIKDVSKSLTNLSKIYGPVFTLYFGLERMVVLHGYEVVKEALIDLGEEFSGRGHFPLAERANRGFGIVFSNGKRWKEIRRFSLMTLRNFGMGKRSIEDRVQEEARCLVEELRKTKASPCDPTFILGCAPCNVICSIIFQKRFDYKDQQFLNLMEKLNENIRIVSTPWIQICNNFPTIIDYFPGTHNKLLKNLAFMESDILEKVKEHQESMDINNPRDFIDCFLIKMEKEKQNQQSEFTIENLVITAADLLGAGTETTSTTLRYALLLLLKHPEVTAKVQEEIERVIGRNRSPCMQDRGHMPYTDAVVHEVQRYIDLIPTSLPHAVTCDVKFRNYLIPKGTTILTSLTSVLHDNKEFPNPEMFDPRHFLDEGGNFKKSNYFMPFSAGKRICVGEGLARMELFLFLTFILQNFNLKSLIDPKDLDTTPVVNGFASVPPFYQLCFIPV
Sequence of Caspase-3 (Homo sapiens) (P42574 whole entry, looked up): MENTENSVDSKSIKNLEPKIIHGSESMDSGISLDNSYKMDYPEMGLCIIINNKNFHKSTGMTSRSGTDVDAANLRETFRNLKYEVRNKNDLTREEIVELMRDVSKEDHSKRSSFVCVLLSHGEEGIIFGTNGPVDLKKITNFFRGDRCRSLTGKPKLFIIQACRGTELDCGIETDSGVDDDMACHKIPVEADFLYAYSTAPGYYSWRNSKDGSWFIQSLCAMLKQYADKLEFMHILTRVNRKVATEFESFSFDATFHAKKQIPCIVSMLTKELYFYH

C1CC2OC2CC1C1CO1 (stereo not drawn)
active: [13] 7.5 µM
inactive: all other assays above

O=C(O)C(F)(F)C(F)(F)C(F)(F)C(F)(F)C(F)(F)C(F)(F)C(F)(F)C(F)(F)F
active: [1] 90.4 µM | [2] 50 µM | [4] 76.3 µM | [6] 78.4 µM | BCL2L11 (gene 10018) 50 µM | [7] 82 µM | [8] 73.6 µM | [11] 83.6 µM | [13] 82.4 µM | [14] 87.1 µM | CYP2C8 (gene 1558) 80 µM | CYP2C9 (gene 1559) 80.5 µM | CYP2E1 (gene 1571) 93.9 µM | CYP4A11 (gene 1579) 89.5 µM
inactive: [3] | [5] | [9] | Caspase-3 (Homo sapiens) | [10]

CN(C)CCO
inactive: all assays above

Oc1ccc(C(c2ccc(O)cc2)(C(F)(F)F)C(F)(F)F)cc1
active: [1] 83.8 µM | [2] 83 µM | [5] 81.6 µM | BCL2L11 (gene 10018) 78.9 µM | [13] 92 µM | [14] 85.8 µM | CYP2E1 (gene 1571) 79.4 µM | CYP4A11 (gene 1579) 76.6 µM
inactive: all other assays above

CCNc1nc(NC(C)C)nc(SC)n1
active: [2] 17.9 µM | [6] 50 µM | [13] 1.11 µM | [14] 2.45 µM | CYP2E1 (gene 1571) 29.1 µM | CYP4A11 (gene 1579) 50 µM
not listed: [12]
inactive: all other assays above
